Bioassay records (PubChem BioAssay)
Rows were chosen to be rich in hits. Some 3.5% of all compounds tested hit in one or more screens of this group.
MITF inh: human MITF inhibition, primary screen | O75030 | AlphaScreen MITF homodimerization, bead proximity signal | inhibition, % at 2.6 µM | 650,000 tested, 0.91% active | AID 1259374; in the data active = inhibition above about 50%;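 also: 0% = vehicle wells with protein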
Target sequence (O75030 whole entry, looked up): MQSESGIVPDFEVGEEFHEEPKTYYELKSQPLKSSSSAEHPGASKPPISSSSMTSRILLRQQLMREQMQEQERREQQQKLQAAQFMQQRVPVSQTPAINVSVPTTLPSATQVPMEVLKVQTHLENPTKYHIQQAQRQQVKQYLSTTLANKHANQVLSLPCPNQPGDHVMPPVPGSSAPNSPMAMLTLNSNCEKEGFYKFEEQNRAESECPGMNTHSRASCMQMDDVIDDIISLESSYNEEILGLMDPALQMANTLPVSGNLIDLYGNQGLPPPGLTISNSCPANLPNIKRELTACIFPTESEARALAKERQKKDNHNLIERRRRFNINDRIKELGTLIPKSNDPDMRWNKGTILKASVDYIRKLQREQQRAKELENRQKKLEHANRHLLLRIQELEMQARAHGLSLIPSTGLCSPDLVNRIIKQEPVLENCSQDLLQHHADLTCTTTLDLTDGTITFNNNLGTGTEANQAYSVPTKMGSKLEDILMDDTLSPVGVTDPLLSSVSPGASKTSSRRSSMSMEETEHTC
FBW7 activator: activators of human E3 ligase FBW7. normalized activity (activation), % at 26.1 µM. 650,000 tested, 0.13% active. AID 1259310. AlphaScreen FBW7–phospho-cyclin E peptide binding, activator screen. Q969H0; in the data active = normalized activity above about 1.9%;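 also: purified mutant Fbw7 with reduced substrate affinity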
TEAD-YAP inh: TEAD-YAP interaction inhibition; AID 1259422; inhibition, % at 9.12 µM; 640,000 tested, 1.4% active; HEK-TIYL cells, TEAD-Gal4/YAP UAS-luciferase luminescence; in the data active = inhibition above about 32%;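 also: 0% = median of test compound wells and 100% = reference inhibitor wells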
GPR151 ag: activators of human GPR151; Q8TDV0; PathHunter beta-arrestin GPR151 cells, luminescence; activation, % at 11.2 µM; 650,000 tested, 1% active; in the data active = activation above about 4.9%;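 also: 0% = median of compound wells and 100% = cells with positive control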
MITF inh conf: human MITF inhibition, confirmation | shares compounds with MITF inh | AlphaScreen MITF homodimerization, biotin/His-MITF beads | inhibition, % at 2.6 µM | 4,700 tested, 16% active | AID 1259372;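 active = inhibition above a cutoff derived from the DMSO control wells, cut at about 28% in these data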;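 also: 0% = MITF dimer wells with DMSO only; inhibitors lower the bead chemiluminescence by keeping MITF from dimerizing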
AlphaScreen DR: counter-screen: compounds optically interfering with AlphaScreen | shares compounds with MITF inh | AID 1259373 | AlphaScreen optical interference counterscreen, cell-free | 480 tested, 6% active | IC50, µM; call rule not given here
AlphaScreen intf2: AlphaScreen optical interference, counter-screen | LysRS AlphaScreen counterscreen, signal interference, triplicate | inhibition, % at 2.6 µM | 4,700 tested, 7.6% active | shares compounds with MITF inh;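 active = inhibition above a cutoff derived from the DMSO control wells, cut at about 30% in these data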
* marks the source's active call; other numbers are inactive results; · = no result given.

SMILES	MITF inh	FBW7 activator	TEAD-YAP inh	GPR151 ag	MITF inh conf	AlphaScreen intf2	others
COc1ccccc1NC(=O)Cn1cnc2sc(C(=O)Nc3cc(F)ccc3C)c(C)c2c1=O	17	1	-5	-1	·	·
CCOc1ccc(-c2cn3c(CC(=O)N4CCN(c5ccccc5)CC4)csc3n2)cc1	55*	0	0	1	4	6
c1ccc(-c2cnn3c(NCc4cccs4)ccnc23)cc1	12	0	-48	0	·	·
CCCCOc1c(Cl)cc(C(=O)O)cc1OC	1	0	4	0	·	·
COC(=O)c1c(NC(=O)c2ccco2)sc(C(=O)Nc2ccc(F)cc2)c1C	-2	0	4	0	·	·
CCOc1ccccc1/C=C1\SC(=S)N(CC)C1=O	4	0	-3	-1	·	·
CCOC(=O)C1=C(C)NC2=C(C(=O)CC(c3ccc(OC)c(OC)c3)C2)C1c1cccc([N+](=O)[O-])c1 (stereo unspecified)	-1	0	5	-1	·	·
O=C(/C=C/c1ccc2c(c1)OCO2)CC1(O)C(=O)N(Cc2ccccc2)c2ccccc21 (stereo unspecified)	68*	0	16	0	6	14
Clc1cccc(CN2CCN(Cc3ccco3)CC2)c1	72*	0	-7	2	5	8
O=C(O)CCC(NCc1ccco1)C(=O)O (stereo unspecified)	62*	0	8	0	56*	9	AlphaScreen DR=>6.8
Nc1ccc(-c2nc3ccc(N)cc3s2)cc1	1	0	18	-9	·	·
COc1cccc(CN2CCN(Cc3ccccc3C(F)(F)F)CC2)c1OC	67*	0	-9	0	0	9
O=C1OC(c2ccc(-c3ccccc3)cc2)=N/C1=C\c1cccc(F)c1	-3	0	-3	0	·	·
Cc1cc(NCc2ccc(-n3cncn3)cc2)ccc1Br	-6	0	-4	3	·	·
CCOc1ccc(C(c2nnnn2Cc2ccco2)N2CCN(c3ccccc3)CC2)cc1 (stereo unspecified)	17	0	0	1	·	·
c1cncc(-c2n[nH]c(C3CCN(Cc4ccncc4)CC3)n2)c1	54*	0	-3	-1	5	11
COc1ccc2c(=O)c(-c3ccccc3)coc2c1	2	0	29	-9	·	·
O=S(=O)(NCc1ccsc1)c1ccc(F)c(Cl)c1	62*	0	6	-1	-8	0
O=[N+]([O-])c1ccccc1S(=O)(=O)N1CCN(c2ncccn2)CC1	-2	0	-2	0	·	·
CCc1cccc(-n2nnc(-c3nc(-c4ccccc4F)no3)c2N)c1	8	0	-5	0	·	·
CCc1nnc2sc(-c3ccc(NC(=O)C(C)(C)C)cc3)nn12	54*	0	-28	0	6	9
CCOc1cc(NC(=O)c2ccccn2)c(OCC)cc1NC(C)=O	60*	0	6	0	52*	76*
CCOC(=O)c1csc2c1CCC(Br)(Br)C2=O	17	0	5	0	·	·
COc1cc2nc(Oc3ccccc3)nc(NCc3ccccc3)c2cc1OC	15	0	13	1	·	·
Cc1[nH]c2ccccc2c1SCC(=O)Nc1ccc2c(c1)OCCO2	8	0	6	0	·	·
SMILES	MITF inh	FBW7 activator	TEAD-YAP inh	GPR151 ag	MITF inh conf	AlphaScreen intf2	others
Cc1cccc(NC(=O)CSc2ncc(-c3ccccc3)[nH]2)c1	81*	0	-2	2	-7	-1
O=C(O)COc1ccc(NC(=O)COc2ccc([N+](=O)[O-])cc2)cc1	9	0	1	4	·	·
CCOc1cc(C2C(C(=O)Nc3ccccc3)=C(C)Nc3nnnn32)ccc1OC(=O)c1ccccc1 (stereo unspecified)	15	1	-2	1	·	·
CC(=O)c1cccc(NC(=O)NC2CC(=O)N(c3ccc(F)cc3)C2)c1 (stereo unspecified)	2	0	8	0	·	·
O=C(O)c1c2c(nc3ccc(S(=O)(=O)N4CCC(C(=O)O)CC4)cc13)CCC2	68*	0	-8	1	31*	1	AlphaScreen DR=>6.5
COc1cc(OC)cc(C(=O)N2CCN(Cc3ccc(Cl)cc3)CC2)c1	58*	0	10	-1	27	15
CCCCOCC(O)Cn1cnc2ccccc21 (stereo unspecified)	55*	0	-3	-1	21	18
CCN1CCN(C(C)C(=O)NC(c2ccccc2)c2ccccc2)CC1 (stereo unspecified)	61*	0	-5	0	11	14
CC1CCCC(N2CCN(Cc3ccccc3F)CC2)C1 (stereo unspecified)	63*	0	-4	-1	-7	-3
Cc1cc(C(=O)O)ccc1-c1ccc(/C=C2/NC(=O)NC2=O)o1	67*	0	12	1	68*	20	AlphaScreen DR=>6.5
CC(=O)Nc1ccc(S(=O)(=O)N2CCN(Cc3ccccc3C(F)(F)F)CC2)cc1	70*	0	1	1	4	7
Clc1cc(Br)ccc1OCCCn1ccnc1	43	0	4	0	·	·
O=C(NC1CCCCC1)N1CCN2C(=O)[C@@H]3CCCN3C(=O)[C@H]2C1	82*	0	8	1	71*	-12	AlphaScreen DR=>6.5
Cc1cccc(CNCc2cc(NC(=O)c3ccccn3)cc(C(=O)N(C)C)c2)c1	69*	0	8	4	-7	-1
CC(=O)c1cccc(NC(=S)NCCn2cc(Cl)cn2)c1	68*	0	2	1	13	9
c1ccc(Cc2nc(NCC3COc4ccccc4O3)c3c4c(sc3n2)CCCC4)cc1 (stereo unspecified)	9	0	-6	1	·	·
O=C(/C=C/c1cn(-c2nc(-c3ccccc3)c3cc(Br)ccc3n2)[n+](-c2ccccc2)c1)c1ccccc1	77*	0	-18	-1	6	10
Cc1ccc(NC(=O)c2ccc([N+](=O)[O-])cc2Cl)cc1[N+](=O)[O-]	15	0	-3	-1	·	·
CCC(=O)Nc1ccc(S(=O)(=O)N2c3ccccc3CC2C)cc1 (stereo unspecified)	-8	0	7	1	·	·
Cc1ccc(CN2CCCC(C(=O)N3CCCCCC3)C2)cc1 (stereo unspecified)	64*	0	0	0	-6	-6
O=C(CNCCN1CCCCC1)Nc1ccc(N2CCCC2)cc1	83*	0	-6	0	15	61*
CNC(=O)Nc1ccc2nc(-c3ccco3)c(-c3ccco3)nc2c1	110*	-1	16	0	110*	15	AlphaScreen DR=>6.5
CCn1c(SCC(N)=O)nc2ccc(I)cc2c1=O	8	0	-4	0	·	·
CC#CCN1C(=O)NC(Cc2cccc(F)c2)(C2CCN(C)CC2)C1=O (stereo unspecified)	-9	0	-7	1	·	·
CCOc1cc(C(=O)O)cc(Br)c1OCC(N)=O	-13	0	-2	-1	·	·
